# Data as given in PubChem BioAssay.
# Activity calls are given as the source filed them.
# Assays:
# [1] = system: Plasmodium falciparum Sir2 (PF13_0152, Sir2A); experiment: Plasmodium falciparum Sir2A binding compounds – biochemical, small-molecule microarray, 635 nm fluorescence, primary screen (AID 1098); conditions: fluorescence 635 nm, higher = more signal;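 note: score merges spot fluorescence intensity with its signal-to-noise ratio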
# [2] = probe aDKK1 binding to arrayed compounds – biochemical, biotinylated probe, 635/667 nm fluorescence, primary screen (AID 1099); conditions: small-molecule microarray, higher = more signal;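 note: score merges 667nm spot fluorescence with signal to noise across triplicate slides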
# [3] = probe aCHRDL2 binding to arrayed compounds – biochemical, biotinylated probe, 635/667 nm fluorescence, primary screen (AID 1100); conditions: small-molecule microarray, higher = more signal
# [4] = change in splice reporter luminescence, either direction, cell-based, HEK293, spliceosome inhibition project, primary screen (AID 1101); conditions: HEK293 splicing luciferase reporter, 24 h, higher = more signal, called active from +8 up or from −8 down;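 note: HEK293 cells carrying a splicing-competent luciferase reporter gene; test concentration not given here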
# [5] = biological target: Fibroblast growth factor 10 (Homo sapiens) (UniProt O15520); experiment: compounds binding fibroblast growth factor 10 – biochemical, small-molecule microarray, 635 nm fluorescence, primary screen (AID 1102); conditions: FGF10 binding, fluorescence 635 nm, higher = more signal
# Fibroblast growth factor 10 (Homo sapiens), sequence (O15520 whole entry, looked up): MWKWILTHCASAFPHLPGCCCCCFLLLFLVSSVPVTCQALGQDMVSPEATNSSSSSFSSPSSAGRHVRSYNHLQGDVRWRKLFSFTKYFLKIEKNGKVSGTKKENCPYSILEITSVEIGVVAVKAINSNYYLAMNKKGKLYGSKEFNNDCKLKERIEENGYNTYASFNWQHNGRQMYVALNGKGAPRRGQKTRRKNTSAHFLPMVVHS
# [6] = system: glycogen synthase kinase-3 (GSK3A per assay name; protocol says GSK3B); experiment: compounds binding glycogen synthase kinase-3 – biochemical, small-molecule microarray, 635 nm fluorescence, GSK3A, primary screen (AID 1103); conditions: fluorescence 635 nm, higher = more signal; note: the record names both GSK3A and GSK3B
# [7] = biological target: Epidermal growth factor receptor (Homo sapiens) (UniProt P00533); experiment: compounds binding epidermal growth factor receptor – biochemical, small-molecule microarray, 635 nm fluorescence, primary screen (AID 1104); conditions: EGFR binding, higher = more signal;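 note: score merges 667 nm emission intensity with spot signal to noise over triplicate slides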
# Epidermal growth factor receptor (Homo sapiens), sequence (P00533 whole entry, looked up): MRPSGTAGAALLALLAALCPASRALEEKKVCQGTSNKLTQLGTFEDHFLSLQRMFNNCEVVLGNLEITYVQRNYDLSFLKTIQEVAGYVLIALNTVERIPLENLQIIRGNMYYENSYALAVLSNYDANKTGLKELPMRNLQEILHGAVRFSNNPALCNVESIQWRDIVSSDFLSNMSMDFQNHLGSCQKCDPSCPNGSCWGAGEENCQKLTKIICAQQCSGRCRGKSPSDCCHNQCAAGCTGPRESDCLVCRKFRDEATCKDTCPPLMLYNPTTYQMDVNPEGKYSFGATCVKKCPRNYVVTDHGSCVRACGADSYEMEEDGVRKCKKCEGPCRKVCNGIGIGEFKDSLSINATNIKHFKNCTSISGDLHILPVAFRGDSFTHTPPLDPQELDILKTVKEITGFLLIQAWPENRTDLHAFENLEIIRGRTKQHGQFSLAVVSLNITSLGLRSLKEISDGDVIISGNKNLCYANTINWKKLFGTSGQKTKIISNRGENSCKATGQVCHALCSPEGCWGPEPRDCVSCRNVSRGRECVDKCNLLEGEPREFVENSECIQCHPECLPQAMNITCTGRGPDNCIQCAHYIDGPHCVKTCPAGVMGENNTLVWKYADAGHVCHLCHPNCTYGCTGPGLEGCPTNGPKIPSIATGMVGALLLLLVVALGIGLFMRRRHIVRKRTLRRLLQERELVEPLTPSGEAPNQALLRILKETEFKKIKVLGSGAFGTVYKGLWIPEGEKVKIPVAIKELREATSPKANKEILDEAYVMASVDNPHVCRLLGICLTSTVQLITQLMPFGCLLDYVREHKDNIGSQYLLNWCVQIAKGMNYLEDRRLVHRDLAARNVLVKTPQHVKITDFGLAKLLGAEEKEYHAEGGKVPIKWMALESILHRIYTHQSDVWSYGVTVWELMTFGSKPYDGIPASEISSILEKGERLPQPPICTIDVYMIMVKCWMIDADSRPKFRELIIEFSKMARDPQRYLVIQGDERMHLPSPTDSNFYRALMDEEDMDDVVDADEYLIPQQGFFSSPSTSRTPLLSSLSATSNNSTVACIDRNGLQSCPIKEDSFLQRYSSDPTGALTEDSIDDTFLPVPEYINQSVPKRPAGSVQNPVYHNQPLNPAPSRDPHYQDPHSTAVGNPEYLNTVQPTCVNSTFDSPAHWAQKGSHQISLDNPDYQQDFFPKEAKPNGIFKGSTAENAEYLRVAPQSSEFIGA
# [8] = biological target: Follistatin-related protein 3 (Homo sapiens) (UniProt O95633); experiment: compounds binding follistatin-related protein 3 – biochemical, small-molecule microarray, 635 nm fluorescence, primary screen (AID 1105); conditions: FSTL3 binding, higher = more signal;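 note: score merges emission near 667 nm and signal to noise per printed spot across three slides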
# Follistatin-related protein 3 (Homo sapiens), sequence (O95633 whole entry, looked up): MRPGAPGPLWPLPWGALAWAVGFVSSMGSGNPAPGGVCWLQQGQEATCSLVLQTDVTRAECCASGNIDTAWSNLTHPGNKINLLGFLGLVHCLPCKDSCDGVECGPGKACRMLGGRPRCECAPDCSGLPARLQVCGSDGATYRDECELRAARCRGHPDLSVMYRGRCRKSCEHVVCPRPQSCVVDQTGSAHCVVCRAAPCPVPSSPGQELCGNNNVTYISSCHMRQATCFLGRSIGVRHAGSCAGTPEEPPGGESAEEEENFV
# [9] = biological target: Dickkopf-related protein 1 (Homo sapiens) (UniProt O94907); experiment: small molecules binding DKK1 protein – biochemical, small-molecule microarray, 635 nm fluorescence scan, primary screen (AID 1106); conditions: higher = more signal;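 note: score merges emission near 667 nm with signal to noise over three replicate slides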
# Dickkopf-related protein 1 (Homo sapiens), sequence (O94907 whole entry, looked up): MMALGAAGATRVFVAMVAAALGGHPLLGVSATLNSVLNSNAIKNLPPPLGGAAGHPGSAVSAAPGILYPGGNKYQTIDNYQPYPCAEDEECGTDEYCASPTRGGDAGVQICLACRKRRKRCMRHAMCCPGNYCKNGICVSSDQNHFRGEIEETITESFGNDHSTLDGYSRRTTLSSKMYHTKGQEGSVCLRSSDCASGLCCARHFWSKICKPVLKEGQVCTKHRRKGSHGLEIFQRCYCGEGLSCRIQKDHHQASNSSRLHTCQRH
# [10] = system: Inhibin beta A chain (activin A); experiment: small molecules binding activin A – biochemical, small-molecule microarray, 635 nm fluorescence scan, primary screen (AID 1107); conditions: INHBA, higher = more signal;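 note: mouse activin A protein probed at 4.33 µg/mL on printed slides; score merges bound-protein fluorescence near 667 nm with spot signal-to-noise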
# [11] = system: Human papillomavirus type 1a protein E7 (residues 44-93); experiment: small molecules binding HPV E7 44-93 – biochemical, small-molecule microarray, residues 44-93, 635 nm fluorescence, primary screen (AID 1108); conditions: fluorescence 635 nm, higher = more signal;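 note: E7 fragment applied at 1 µg/mL in TBST for 1 h at 4 C; score combines spot fluorescence with its signal to noise ratio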
# [12] = hepatitis C replication reporter changes, two-sided – Huh7 cells, luciferase reporter, HCV replication inhibitor project, primary screen (AID 1109); conditions: Huh7 HCV replicon luciferase reporter, 48 h; higher = more signal;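 note: huh7 hepatoma cells harbouring a luciferase neomycin HCV replicon reporter; luciferase luminescence as measure of HCV replicon replication; test concentration not given here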
# [13] = biological target: Left-right determination factor 2 (Homo sapiens) (UniProt O00292); experiment: small molecules binding LEFTY2 protein – biochemical, small-molecule microarray, 635 nm fluorescence scan, primary screen (AID 1110); conditions: higher = more signal
# Left-right determination factor 2 (Homo sapiens), sequence (O00292 whole entry, looked up): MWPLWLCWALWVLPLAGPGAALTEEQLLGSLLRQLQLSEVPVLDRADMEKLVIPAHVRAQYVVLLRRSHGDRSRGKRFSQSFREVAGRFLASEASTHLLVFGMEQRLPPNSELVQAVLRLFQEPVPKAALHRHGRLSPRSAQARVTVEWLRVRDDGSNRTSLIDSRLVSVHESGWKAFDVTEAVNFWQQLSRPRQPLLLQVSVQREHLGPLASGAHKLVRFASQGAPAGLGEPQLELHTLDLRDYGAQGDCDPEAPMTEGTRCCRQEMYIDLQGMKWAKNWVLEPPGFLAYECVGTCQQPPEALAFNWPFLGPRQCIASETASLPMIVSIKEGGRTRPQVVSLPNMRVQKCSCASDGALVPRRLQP
# [14] = biological target: Calmodulin-1 (Homo sapiens) (UniProt P0DP23); experiment: small molecules binding calmodulin-1 with EGTA – biochemical, small-molecule microarray, Cy5-labelled CALM1, profiling panel (AID 1111); conditions: Cy5-CALM1 binding fluorescence, higher = more signal;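 note: labelled calmodulin applied in Tris saline Tween buffer holding calcium plus EGTA and DTT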
# [15] = biological target: Calmodulin-1 (Homo sapiens) (UniProt P0DP23); experiment: small molecules binding Ca-loaded calmodulin-1 – biochemical, small-molecule microarray, Cy5-labelled CALM1, plus calcium, artefact control for SMM control-protein annotation, profiling panel (AID 1112); conditions: Cy5-CALM1 binding fluorescence, higher = more signal;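 note: score merges spot fluorescence with signal to noise from triplicate slides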
# [16] = probe aWnt5a binding to arrayed compounds – biochemical, biotinylated probe, 635/667 nm fluorescence, primary screen (AID 1113); conditions: small-molecule microarray, higher = more signal;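 note: score merges 667 nm fluorescence intensity with signal-to-noise per printed feature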
# [17] = probe aShh binding to arrayed compounds – biochemical, biotinylated probe, 635/667 nm fluorescence, primary screen (AID 1114); conditions: small-molecule microarray, higher = more signal;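 note: probe is biotin-labelled aShh protein from a stem cell growth factor screen; measures binding of labelled protein to compounds printed on the slide; score merges feature fluorescence at 667 nm with signal-to-noise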
# [18] = probe aNog binding to arrayed compounds – biochemical, biotinylated probe, 635/667 nm fluorescence, primary screen (AID 1115); conditions: small-molecule microarray, higher = more signal;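 note: probe is biotinylated aNog protein used at 0.15 µg/mL for 1 h at 4 C; z-score combines 667 nm fluorescence of each spot with its signal to noise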
# [19] = biological target: Torsin-1A-interacting protein 1 (Homo sapiens) (UniProt Q5JTV8); experiment: compound microarray binding of lysate hLAP1 – cell lysate, small-molecule microarray, COS7 lysate, 635/667 nm fluorescence, primary screen (AID 1116); conditions: 635 nm fluorescence, higher = more signal
# Torsin-1A-interacting protein 1 (Homo sapiens), sequence (Q5JTV8 whole entry, looked up): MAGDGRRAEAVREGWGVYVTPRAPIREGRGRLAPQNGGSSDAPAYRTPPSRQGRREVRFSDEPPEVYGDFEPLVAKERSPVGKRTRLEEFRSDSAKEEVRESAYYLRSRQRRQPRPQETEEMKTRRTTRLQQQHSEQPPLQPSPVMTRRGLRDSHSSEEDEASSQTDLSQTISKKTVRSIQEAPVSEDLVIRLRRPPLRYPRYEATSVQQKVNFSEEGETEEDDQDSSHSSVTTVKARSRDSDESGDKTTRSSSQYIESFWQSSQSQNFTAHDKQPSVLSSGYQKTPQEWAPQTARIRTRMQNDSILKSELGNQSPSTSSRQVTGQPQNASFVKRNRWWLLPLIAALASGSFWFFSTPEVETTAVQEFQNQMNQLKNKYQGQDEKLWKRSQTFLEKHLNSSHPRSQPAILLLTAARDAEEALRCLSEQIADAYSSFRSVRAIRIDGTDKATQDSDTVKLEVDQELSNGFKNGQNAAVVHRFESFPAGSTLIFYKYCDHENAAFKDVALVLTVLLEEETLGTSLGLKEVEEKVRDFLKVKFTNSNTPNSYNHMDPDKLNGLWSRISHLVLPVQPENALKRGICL
# [20] = biological target: Alpha-bungarotoxin (Bungarus multicinctus) (UniProt P60615); experiment: compounds binding labelled alpha-BTX control protein – biochemical, small-molecule microarray, Alexa647 label, 635/667 nm fluorescence, artefact control for SMM control protein annotation, profiling panel (AID 1117); conditions: alpha-BTX-A647 binding fluorescence, higher = more signal
# Alpha-bungarotoxin (Bungarus multicinctus), sequence (P60615 whole entry, looked up): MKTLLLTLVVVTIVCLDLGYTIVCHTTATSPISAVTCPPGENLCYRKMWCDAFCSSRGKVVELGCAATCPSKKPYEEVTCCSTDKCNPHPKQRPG
smiles,measurement,setting,value
CC(C)(C)OC(=O)CC[C@@]1(C(=O)N2CCCCC2)N=C(c2ccc(OCCCO)cc2)O[C@@H]1c1ccccc1N=[N+]=[N-],composite z-score,[1],1.13
same,composite z-score,[2],0.977
same,composite z-score,[3],0.964
same,z-score,[4],-0.405 (inactive)
same,composite z-score,[5],1.19
same,composite z-score,[6],1.3
same,composite z-score,[7],0.32
same,composite z-score,[8],1.1
same,composite z-score,[9],-0.139
same,composite z-score,[10],0.899
same,composite z-score,[11],1.03
same,z-score,[12],0.0393
same,composite z-score,[13],0.503
same,composite z-score,[14],1.07
same,composite z-score,[15],0.398
same,composite z-score,[16],0.0434
same,composite z-score,[17],0.0638
same,composite z-score,[18],1.92
same,composite z-score,[19],1.27
same,composite z-score,[20],0.451
C=CCOC(=O)[C@@H]1[C@H]2C(=O)O[C@H](c3ccccc3)[C@H](c3ccccc3)N2[C@H](c2ccc(OCCOC(=O)[C@H]3C[C@H]4C(=O)N[C@@H](Cc5ccccc5)C(=O)N4[C@H]3c3cccc(OCCO)c3)cc2)[C@@]12C(=O)Nc1ccc(I)cc12,composite z-score,[1],0.921
same,composite z-score,[2],0.141
same,composite z-score,[3],-0.0432
same,z-score,[4],-0.316 (inactive)
same,composite z-score,[5],1.24
same,composite z-score,[6],1.32
same,composite z-score,[7],1.01
same,composite z-score,[8],1.14
same,composite z-score,[9],1.13
same,composite z-score,[10],0.967
same,composite z-score,[11],0.88
same,z-score,[12],-2.08
same,composite z-score,[13],0.413
same,composite z-score,[14],-0.573
same,composite z-score,[15],-0.771
same,composite z-score,[16],-0.0161
same,composite z-score,[17],0.116
same,composite z-score,[18],0.749
same,composite z-score,[19],1.29
same,composite z-score,[20],1.03
COC(=O)C(CC#Cc1ccc2c(c1)[C@]1(C(=O)N2)[C@H](c2ccc(OCCO)cc2)N2[C@H](c3ccccc3)[C@H](c3ccccc3)OC(=O)[C@H]2[C@@H]1C(=O)O)C(=O)OC,composite z-score,[1],1.78
same,composite z-score,[2],1.18
same,composite z-score,[3],0.931
same,z-score,[4],-0.609 (inactive)
same,composite z-score,[5],0.809
same,composite z-score,[6],1.03
same,composite z-score,[7],0.194
same,composite z-score,[8],0.808
same,composite z-score,[9],0.119
same,composite z-score,[10],0.765
same,composite z-score,[11],0.324
same,z-score,[12],-0.442
same,composite z-score,[13],0.431
same,composite z-score,[14],1.23
same,composite z-score,[15],0.707
same,composite z-score,[16],0.0438
same,composite z-score,[17],0.446
same,composite z-score,[18],0.812
same,composite z-score,[19],2.1
same,composite z-score,[20],1.83
C=CCC(OC(C)=O)[C@@H]1[C@@H](N(Cc2ccc(-c3ccccc3)cc2)C(=O)c2cccc3ccccc23)c2cc(OCCCO)ccc2N1C(=O)c1ccc2ccccc2n1 (stereo not given in full),composite z-score,[1],-0.0429
same,composite z-score,[2],0.0158
same,composite z-score,[3],0.308
same,z-score,[4],-0.379 (inactive)
same,composite z-score,[5],-0.142
same,composite z-score,[6],0.124
same,composite z-score,[7],0.0271
same,composite z-score,[8],-0.0464
same,composite z-score,[9],-0.196
same,composite z-score,[10],1.24
same,composite z-score,[11],0.0254
same,z-score,[12],-0.281
same,composite z-score,[13],-0.319
same,composite z-score,[14],0.367
same,composite z-score,[15],1.01
same,composite z-score,[16],-0.224
same,composite z-score,[17],-0.2
same,composite z-score,[18],-0.158
same,composite z-score,[19],0.0708
same,composite z-score,[20],0.382
C=CCC(OC(C)=O)[C@@H]1[C@@H](N(Cc2cccc3ccccc23)C(=O)Cc2ccc(F)cc2)c2cc(OCCCO)ccc2N1C(=O)Cc1ccc(OC)cc1 (stereo not given in full),composite z-score,[1],-0.44
same,composite z-score,[2],-0.0312
same,composite z-score,[3],0.0398
same,z-score,[4],-1.07 (inactive)
same,composite z-score,[5],0.398
same,composite z-score,[6],-0.0555
same,composite z-score,[7],-0.0723
same,composite z-score,[8],0.665
same,composite z-score,[9],0.104
same,composite z-score,[10],1.25
same,composite z-score,[11],0.0243
same,z-score,[12],-0.81
same,composite z-score,[13],0.584
same,composite z-score,[14],0.965
same,composite z-score,[15],-0.652
same,composite z-score,[16],-0.197
same,composite z-score,[17],-0.0557
same,composite z-score,[18],-0.122
same,composite z-score,[19],-0.0854
same,composite z-score,[20],-0.0482
